Inconclusive results are not listed. Values without a mark were called inactive. The source made the active and inactive calls. Calls come from the whole dose curve; as a rule, active = well fitted cell-killing curve with a large enough effect; inconclusive = small, poorly fitted or top-dose-only effect, or effect the other way; inactive = no such curve, though single readings can be large or run the other way.
test: Viability qHTS for spleen associated tyrosine kinase inhibitor (SYKi) drug resistant MV4-11 cells (AID 1963824); conditions: SYKi-resistant MV4-11 viability, CellTiter-Glo, 72 h; series mostly up to 45 µM; viability, % of control: at the top concentration; note: nearly all actives have a fitted effect of over 35% in size
How it was run: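 SYK inhibitor-resistant MV4-11 AML cells, 500 per well, added to predispensed compounds and incubated 72 hr at 37 C, 5% CO2. Viability measured by CellTiter-Glo luminescence after 10 min at room temperature.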
Potency is the fitted concentration of half-maximal effect.

Row | Structure (SMILES) | Potency | viability, % of control
1 | Nc1nc2c(c(=O)[nH]1)C[C@@H](CCc1ccc(C(=O)N[C@@H](CCC(=O)O)C(=O)O)cc1)CN2 | 0.0092 µM (active) | –
2 | COC1=CC(=O)C[C@@H](C)[C@]12Oc1cc(OC)cc(OC)c1C2=O | – | 98.9%
3 | COc1cc(O)cc(C)c1C(=O)OC1C(CO)OC(OC2C(O)C(O)C(O)C(O)C2O)C(O)C1O (centres undefined) | – | 63.5% [at 17.3 µM]
4 | CC1(C)CC[C@]2(C(=O)O[C@@H]3O[C@H](CO)[C@@H](O)[C@H](O)[C@H]3O)CC[C@]3(C)C(=CCC4[C@@]5(C)CC[C@H](O[C@@H]6O[C@H](C(=O)O)[C@@H](O[C@@H]7O[C@H](CO)[C@@H](O)[C@H](O)[C@H]7O)[C@H](O)[C@H]6O[C@@H]6O[C@H](CO)[C@@H](O)[C@H](O)[C@H]6O)C(C)(C)C5CC[C@]43C)C2C1 (some centres undefined) | – | 104% [at 9.25 µM]
5 | COc1cccc2c1CCC[C@H]2CN(C)CCc1ccc2ccoc2c1 | 23.1 µM (active) | –
6 | COc1c2c(c(C)c3c1C(=O)OC3)OC1(C)CC(O)C34OC(OC)(OC3(C)C)C(O)CC4(C)C1C2 (centres undefined) | – | 90.7% [at 17.3 µM]
7 | Cn1nc(C(C)(C)C)cc1C(=O)N[C@@H](Cc1cccc(Cl)c1)C(=O)NCC#N | 13 µM (active) | –
8 | C=C1C(=O)O[C@H]2/C=C(/C)[C@@H](OC(C)=O)C/C=C(\C)C[C@@H](OC(=O)/C(=C/C)COC(=O)/C(=C/C)CO)[C@@H]12 | 1.59 µM (active) | –
9 | COc1ccc([C@H]2CNC(=O)C2)cc1OC1CCCC1 | – | 96.2%
10 | Cn1cc(Nc2cnccc2C(=O)O)c2cccnc21 | – | 105%
11 | CCN1CCC[C@@H]1CNC(=O)c1ccc2c(c1)NC(=O)c1cccc(C)c1S2 | 20.6 µM (active) | –
12 | O=c1[nH]ccc2c(S(=O)(=O)N3CCCNCC3)cccc12 | – | 81%
13 | CS(=O)(=O)Nc1ccc2oc3c(OC(F)F)ccc(C(=O)Nc4c(Cl)cncc4Cl)c3c2c1 | 23.1 µM (active) | –
14 | COc1ccc(N2CCOCC2)c2sc(NC(=O)N3CCC(C)(O)CC3)nc12 | – | 88.1%
15 | CC1(C)CC23[C@@H]4CC(=O)[C@@H]2COC(=O)[C@@H]3CC[C@H]41 | 1.64 µM (active) | –
16 | CC(=O)OC1CC2C(C)(C)C(=O)C=CC2(C)C2CC(=O)C3=C(CCC3C3=CC(O)OC3=O)C12C (centres undefined) | 11.2 µM (active) | –
17 | CO[C@H]1/C=C\O[C@@]2(C)Oc3c(C)c(O)c4c(O)c(c(/C=N\N5CCN(C6CCCC6)CC5)c(O)c4c3C2=O)NC(=O)/C(C)=C\C=C/[C@H](C)[C@H](O)[C@@H](C)[C@@H](O)[C@@H](C)[C@H](OC(C)=O)[C@@H]1C | 10 µM (active) | –
18 | Cc1ccc2[nH]c(=O)c(C3=NN(C(=O)CCC(=O)O)C(c4ccc(Br)cc4)C3)c(-c3ccccc3)c2c1 (centres undefined) | 23.1 µM (active) | –
19 | CN(C)CCCNc1c2ccccc2nc2c1[nH]c1ccccc12 | 0.731 µM (active) | –
20 | C[C@]12CCC[C@](C)(C(=O)O)C1CCC13C=C(CO)C(CCC12)C3 (some centres undefined) | – | 84.2%
21 | C[C@H](C(=O)NC1CCCC1)N(C(=O)Cn1nnc(-c2ccc3c(c2)OCO3)n1)C1CCCCC1 | 2.91 µM (active) | –
22 | CC1(O)CC(O)C2C(C(=O)O)=COC(OC3OC(CO)C(O)C(O)C3OC(=O)/C=C/c3ccc(O)cc3)C21 (centres undefined) | – | 91.9% [at 17.3 µM]
23 | O=C(/C=C/c1ccc(O)cc1)OC[C@H]1O[C@@H](OC(=O)/C=C/c2ccccc2)[C@H](O)[C@@H](O)[C@@H]1O | – | 87.9% [at 17.3 µM]
24 | CO[C@H]1O[C@@H]2O[C@@]3(C)CCC4[C@H](C)CCC([C@H]1C)[C@]42OO3 (some centres undefined) | 2.91 µM (active) | –
25 | CC1(C)NC2N(C1=O)c1ccccc1C2(O)CC(C(=O)O)n1cnc2ccccc2c1=O (centres undefined) | – | 95.7% [at 17.3 µM]
26 | C/C(=N\NC(=S)N1CCC1)c1ccccn1 | 0.0074 µM (active) | –
27 | CO[C@H]1/C=C\O[C@@]2(C)Oc3c(C)c(O)c4c(O)c(c5c(nc6cc(C)ccn65)c4c3C2=O)NC(=O)/C(C)=C\C=C/[C@H](C)[C@H](O)[C@@H](C)[C@@H](O)[C@@H](C)[C@H](OC(C)=O)[C@@H]1C | 16.4 µM (active) | –
28 | CCCCCOc1ccc(-c2cc(-c3ccc(C(=O)N[C@H]4C[C@@H](O)[C@@H](O)NC(=O)C5[C@@H](O)[C@@H](C)CN5C(=O)C([C@H](O)CC(N)=O)NC(=O)C([C@H](O)[C@@H](O)c5ccc(O)c(OS(=O)(=O)O)c5)NC(=O)C5C[C@@H](O)CN5C(=O)C([C@@H](C)O)NC4=O)cc3)no2)cc1 (some centres undefined) | – | 82.9% [at 17.3 µM]
29 | O=C(O)c1ccc(NC(=O)[C@H](CC2CCCC2)n2cnc(C(F)(F)F)c2)nc1 | 2.91 µM (active) | –
